# In PubChem BioAssay (NCI):
# Values joined by “and” are separate entries in the source; they are usually repeats but may differ in a detail not shown here. Identical values can stand only once. About 83,000 compounds went through this panel and 20% of them were active in at least one assay; those are over-represented in the sample as a whole.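 48-hour exposure, single concentration, 96-well plates; percent growth endpoint where 0 means no net growth. Active: below 10.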 Active and inactive are the calls of the source.
# System: MDA-MB-468 breast
# Assay: NCI-60 one-dose screen, 48 h (100 = growth as untreated, 0 = no growth, -100 = all killed)
# Settings: 10 µM unless noted
row,SMILES,growth
1,COc1ccc2c(c1)/C(=C/c1sc(=S)n(Cc3ccco3)c1O)C=N2,3.03% (active)
2,C=CCc1cc(Nc2c3ccc(Cl)cc3nc3ccc(OC)cc23)cc(CN(CC)CC)c1O,-19.1% (active)
3,CN=C(NC)N/N=C(C)\C=N\NC(=NC)NC,121% (inactive)
4,CC(=O)O[C@H]1C(=O)[C@@]2(C)[C@H]([C@H](OC(=O)c3ccccc3)[C@]3(O)C[C@H](OC(=O)[C@H](OC(=O)CCC(=O)OC4CCC(S/N=C(N)/N=C(\N)N(C)C)CC4)[C@@H](NC(=O)c4ccccc4)c4ccccc4)C(C)=C1C3(C)C)[C@]1(OC(C)=O)CO[C@@H]1C[C@@H]2O (stereo not given in full),-6.44% (active)
5,CCOc1ccc(N2C(N)=NC(N)=NC2(C)C)cc1,-0.227% (active) and 56.3% (inactive)
6,CCN(C(=O)Nc1ccccc1Cl)c1ccccc1,97.4% (inactive)
7,O=C(NC1CCCCC1)C(c1cccs1)N(CCc1ccccc1)C(=O)c1ccco1 (stereo not given),94.1% (inactive)
8,COc1ccc(C/C(C)=C(/c2ccc(OCCCN(C)C)cc2)c2ccc(OC(C)=O)cc2)cc1,63.8% (inactive)
9,NS(=O)(=O)c1cccc(Nc2nc(SCC(=O)c3ccc(Br)cc3)nc3ccccc23)c1,61.3% (inactive)
10,O=C(/C=C/c1c[nH]c2ccccc12)c1cc2ccccc2o1,121% (inactive)
11,COc1ccc(C2CC(c3cnccn3)=NN2)cc1OC (stereo not given),105% (inactive)
12,CC(=O)c1ccccc1O,101% (inactive) and 103% (inactive) and 108% (inactive)
13,N#C/C=C(\c1ccc([N+](=O)[O-])cc1)n1nnc2cc(Cl)c(Cl)cc21,-47.4% (active)
14,CC/C=C1/C(=O)C=C[C@@H]1C/C=C\CCCC(=O)OC,77.6% (inactive)
15,CCN(CC)CCCC(C)N=c1cc(Nc2cc(=NC(C)CCCN(CC)CC)c3cc(OC)ccc3o2)oc2ccc(OC)cc12 (stereo not given),-76.8% (active)
16,O=c1[nH]c(-c2ccccc2)nc(CN2CCCCC2)c1O,111% (inactive)
17,CCOC(=O)c1c(NS(=O)(=O)c2ccc(C)cc2)sc2c1CCC1(C2)OCCO1,87.6% (inactive)
18,COc1ccc(C2NC(=O)C(C#N)c3c2sc2c(F)cccc32)c(OC)c1 (stereo not given),24.3% (inactive)
19,N#CSCc1ccc(CSC#N)c(Cl)c1,44.1% (inactive)
20,CC1CCC(n2cnc3c(Cl)ncnc32)O1 (stereo not given),96.3% (inactive)

row,SMILES,growth
1,O=C(Cc1ccccn1)C(F)(F)C(F)(F)C(F)(F)F,115% (inactive)
2,COC(=O)CC1=C(c2ccc([N+](=O)[O-])cc2)CCC1=O,101% (inactive)
3,COc1ccc2[nH]cc(-c3nc(N)nnc3-c3cn(C)c4ccc(Br)cc34)c2c1,-31.3% (active)
4,Cc1ccc(-c2cc(C(=O)Nc3ccc(S(=O)(=O)N4CCCCC4)cc3)[nH]n2)c(O)c1,38.8% (inactive)
5,CC(C)(C)[Si](C)(C)OC1[C@@H](CNC(=O)NC(=O)NC(N)=O)O[C@@H](n2cnc3c(NC(=O)Nc4ccccc4)ncnc32)[C@H]1O[Si](C)(C)C(C)(C)C (stereo not given in full),99.1% (inactive)
6,Cn1c(-c2nonc2NC(=O)c2ccc(F)cc2)nc2ccccc21,99.5% (inactive)
7,NC(=O)c1ncn2c(=O)n(CCF)nnc12,48.4% (inactive)
8,O=[N+]([O-])c1ccccc1/C=N\NC(=S)N/N=C/c1ccccc1[N+](=O)[O-],30.7% (inactive)
9,COc1cc(/C=C/C(=O)c2ccc(-n3cc(CN4CCN(c5cc6c(cc5F)c(=O)c(C(=O)O)cn6C5CC5)CC4)nn3)cc2)cc(OC)c1OC,72.5% (inactive)
10,O=C1CC2C=CCN2C=C1NC(=O)C1CCCCC1 (stereo not given),96.2% (inactive)
11,O=S1(=O)N(Cc2ccccc2)[C@@H](Cc2ccccc2)C2O[C@H]2[C@H](Cc2ccccc2)N1Cc1ccccc1 (stereo not given in full),6.52% (active)
12,COc1ccc2cc(-c3ccc(C(=O)NN)c(C)n3)ccc2c1,106% (inactive)
13,COc1ccc(C(=O)c2cc3c(N)c(C(=O)Nc4ccccc4)sc3nc2C)cc1,3.89% (active)
14,C=C1C(=O)O[C@H]2[C@H]1CC/C(Cn1cc(-c3cc(C)c(C)cc3C)nn1)=C\CC[C@@]1(C)O[C@@H]21,-75.6% (active)
15,O=C1NC(=O)/C(=C/C=C/c2ccccc2)S1,63.3% (inactive)
16,CN1C(=O)N(C)C2Nn3c(s/c(=C\c4ccc(C(F)(F)F)cc4)c3=O)=NC21 (stereo not given),98.5% (inactive)
17,CCN(CC)CCOc1ccccc1-n1c(C)ccc1-c1ccccc1,85.1% (inactive)
18,COc1ccccc1/C=C1\Oc2cc(OCCCN3CCCC3)ccc2C1=O,85.9% (inactive)
19,Cc1cccc(Cl)c1NC(=O)c1ccc2nc(NC(=O)NCCN(C)C)sc2c1,30.6% (inactive)
20,COc1cc2nc(-c3ccc(Cl)cc3)cc(OCCCN3CCCC3)c2cc1OC,43.5% (inactive)
